This passage reports growth results from PubChem BioAssay (NCI).

Values joined by “and” are separate entries in the source; they are usually repeats but may differ in a detail not shown here. Equal values may be shown once. About 83,000 compounds went through this panel and 20% of them were active in at least one assay; those are over-represented in the sample as a whole.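 48-hour exposure, single concentration, 96-well plates; percent growth endpoint where 0 means no net growth. Active: below 10.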 Unmarked numbers belong to inactive results. Active and inactive are the calls of the source.

Test in all cases: NCI-60 one-dose screen, 48 h (100 = growth as untreated, 0 = no growth, -100 = all killed)
Holding throughout (details): 10 µM unless noted

Assay [1] deals with HCT-15 colon.
In assay [2] the test system is HT29 colon.
Assay [3] concerns SNB-75 CNS.
For assay [4], the system named is SNB-19 CNS.
Assay [5] deals with U251 CNS.
The test system of assay [6] is PC-3 prostate.
Assay [7] relates to SK-MEL-5 melanoma.
Assay [8] relates to UACC-62 melanoma.
The test system of assay [9] is LOX IMVI melanoma.
Assay [10] relates to SK-MEL-28 melanoma.
The test system of assay [11] is SK-MEL-2 melanoma.
The test system of assay [12] is EKVX NSCLC.
For assay [13], the system named is SN12C renal.
Assay [14] concerns UO-31 renal.
Assay [15] deals with TK-10 renal.
For assay [16], the system named is ACHN renal.
In assay [17] the test system is CAKI-1 renal.
The subject of assay [18] is A498 renal.
For assay [19], the system named is CCRF-CEM leukemia.
The subject of assay [20] is MOLT-4 leukemia.

Turning to `CCCN1C(=O)/C(=c2\sc3n(c2=O)NC2C(N=3)N(CC)C(=O)N2CC)c2ccccc21` (stereo not given), the growth in assay [1] is 24.6%; in assay [2] it was 13.5%; in assay [3], 12.9%; in [4] it was 40.2%; in assay [5], 29.9%; in assay [6] it was 42.5%. Besides, the growth is 41.8% in [7]; 31.8% in assay [8]; 38.8% in assay [9]; 54.5% in assay [10]; 68.6% in assay [11]; 55.7% in assay [12]. Also, the growth is 38.1% in assay [13]; 46.7% in [14]; 86% in assay [15]; 47.5% in assay [16]; 40.7% in assay [17]; 29% in assay [18]. For the same compound, the values for the growth in [19] and in assay [20] were 25.1% and 38%, respectively.

Turning to `O=C(NCc1ccc(Cn2c(=O)sn(-c3ccc(Cl)cc3)c2=O)cc1)OCc1ccc2c(Cl)cc(Cl)c(O)c2n1`, the growth in assay [1] was 15.7%; in [2], 111%; in assay [3] it was 69%; in assay [4] it was 39.1%; in assay [5] it was 36.3%; in [6], 35.5%. The growth in [7] was 33%; in [8] it was 33.4%; in [9], 31.6%; in [10], 47%; in [11] it was 74.3%; in [12], 44%. The growth in assay [13] was 38.1%; in assay [14] it was 13%; in assay [15], 63.7%; in assay [16] it was 26%; in [17], 52.1%; in assay [18], 70.1%. Also, the growth in assay [19] is 31.9%; in assay [20] it was 19.3%.

Regarding `COc1ccccc1/C=C1\COc2ccc(O)c(O)c2C1=O`, the growth in [1] is -13.3% (active); in assay [2] it was 57.5%; in assay [3], 11.6%; in assay [4] it was 43.7%; in assay [5] it was 15.3%; in [6], 33.1%. Also, the growth was 41.6% in [7]; 14.8% in [8]; -30.1% (active) in [9]; 47.9% in assay [10]; 58.5% in [11]; 71.6% in [12]. In addition, the growth is -11% (active) in assay [13]; -68.6% (active) in assay [14]; 35.2% in [15]; 1.49% (active) in assay [16]; 31.9% in assay [17]; 109% in [18]. Further, the growth in [19] is 2.74% (active); in assay [20] it was -1.1% (active).

On to `COc1ccc(C(CC(=O)c2ccc3c(c2)OCO3)C(=O)O)cc1OC` (stereo not given), for which the growth is 122% and 109% in assay [1]; 103% and 96.3% in assay [2]; 110% and 88.3% in [3]; 110% and 97.6% in [4]; 102% in assay [5]; 87.4% and 105% in assay [6]. In addition, the growth in assay [7] is 108% and 102%; in assay [8] it was 111% and 112%; in assay [9], 95.6% and 98.4%; in assay [10] it was 122% and 106%; in assay [11] it was 114% and 87.8%; in assay [12], 99.9%. For the same compound, the growth in assay [13] is 98% and 102%; in assay [14], 113% and 83.3%; in [15], 109% and 108%; in assay [16], 118% and 98.7%; in assay [17], 91.4% and 95.3%; in assay [18], 104% and 106%. In addition, the growth was 96% and 97.5% in assay [19]; 108% and 96.1% in assay [20].

Consider `O=C1/C(=C/c2cn(-c3ccccc3)nc2-c2ccccc2)SC(=S)N1c1ccc(Cl)cc1`, for which the growth is 73% in [1]; 99.1% in assay [2]; 90.4% in [3]; 71.9% in assay [4]; 57.2% in assay [5]; 56.8% in assay [6]. Moreover, the growth was 78.5% in assay [7]; 57.5% in assay [8]; 63.3% in assay [9]; 73.5% in assay [10]; 97.4% in [11]; 81.9% in assay [12]. The growth in assay [13] is 69.2%; in [14], 65.7%; in assay [15], 91.8%; in [16] it was 81.9%; in assay [17] it was 75.2%; in assay [18], 67%. The growth in assay [19] is 54%; in assay [20], 74.7%.

Take `Clc1cccc(Nc2ncnc3ccc(-c4cncc(-n5cnnn5)c4)cc23)c1`: the growth is 70.2% in [1]; 74% in [2]; 59.9% in [3]; 79.5% in [4]; 76.1% in [5]; 42.9% in [6]. Further, the growth is 65.8% in assay [7]; 85.3% in [8]; 70.3% in [9]; 97.3% in assay [10]; 106% in assay [11]; 26.6% in assay [12]. Further, the growth is 75% in assay [13]; 32.1% in [14]; 7.65% (active) in assay [15]; 28.9% in [16]; 24.3% in assay [17]; -7.13% (active) in [18]. Further, the growth was 75.2% in assay [19] and 58.9% in [20].

Take `Cc1ccc(S(=O)(=O)Nc2cc(Sc3ccccc3)c(O)c3ccccc23)cc1`: the growth is 91.9% in [1]; 120% in assay [2]; 98.4% in assay [3]; 105% in assay [4]; 16.1% in assay [5]; 34.6% in assay [6]. For the same compound, the growth in assay [7] is 41.8%; in [8] it was 42.9%; in assay [9], 2.72% (active); in [10], 84.8%; in assay [11], 81.8%; in assay [12] it was 116%. Further, the growth is 64.2% in assay [13]; 64% in assay [14]; 111% in assay [15]; 91.5% in assay [16]; 73.1% in assay [17]; 70% in [18]. For the same compound, the growth in assay [19] was 12.7%; in [20], -32.2% (active).

`O=C1C(Nc2ccc(Cl)cc2)=C(I)C(=O)c2ncccc21`: the growth in [1] is -40.4% (active); in assay [2], 43.1%; in assay [3], 19.4%; in [4], 69.3%; in assay [5], 30.3%; in assay [6] it was 37.1%. Moreover, the growth was -39.8% (active) in assay [7]; -7.27% (active) in assay [8]; -68.6% (active) in [9]; 39% in assay [10]; 70% in [11]; 62.2% in assay [12]. In addition, the growth in assay [13] is -22.1% (active); in assay [14], -51% (active); in assay [15] it was 47.5%; in assay [16], -98.8% (active); in assay [17], -17% (active); in assay [18], 99.6%. The growth in assay [19] is 6.74% (active); in assay [20], -1.19% (active).

Take `Nc1n[nH]c2cccc(C#Cc3cccc(C(=O)Nc4ccc(CN5CCOCC5)c(C(F)(F)F)c4)c3)c12`: the growth was 22.5% in assay [1]; 17.4% in assay [2]; 52.9% in assay [3]; 75.2% in assay [4]; 40.3% in assay [5]; 29.5% in assay [6]. Further, the growth is 17.5% in [7]; 5.89% (active) in assay [8]; 6.76% (active) in [9]; 14.5% in assay [10]; 23.3% in [11]; 63.4% in assay [12]. The growth was 54.8% in assay [13]; 22.3% in assay [14]; 76.2% in assay [15]; 24.8% in assay [16]; 73.4% in [17]; 67.5% in assay [18]. Further, the figures for the growth in [19] and in assay [20] were 20.7% and 16.9%, respectively.

As to `CN1CCN(C(=O)OCc2nc3c(N4CCOCC4)nc(Cl)nc3n2C)CC1`, the growth in [1] is -55.4% (active); in assay [2], -67.7% (active); in [3], -21.7% (active); in assay [4], 57.9%; in assay [5] it was -14.1% (active); in assay [6] it was -16.9% (active). The growth in [7] was -12.8% (active); in assay [8], -78% (active); in [9], -96.2% (active); in assay [10], -95.5% (active); in assay [11], -57.4% (active); in assay [12] it was -43.6% (active). Also, the growth was -75.1% (active) in assay [13]; -100% (active) in [14]; -78% (active) in assay [15]; -94.5% (active) in assay [16]; -75.2% (active) in assay [17]; -15.5% (active) in [18]. Besides, the growth in assay [19] was -6.96% (active); in assay [20], -24.8% (active).

On to `O=C1/C(=C/c2ccc(-c3cccc(C(F)(F)F)c3)o2)SC(=S)N1CCc1ccc(O)cc1`, for which the growth in [1] was 68.6%; in assay [2], 80.4%; in assay [3] it was 56.7%; in assay [4] it was 104%; in assay [5], 87.2%; in assay [6], 62.6%. For the same compound, the growth is 90.1% in assay [7]; 59% in assay [8]; 68.7% in assay [9]; 95.8% in assay [10]; 56.4% in assay [11]; 89% in assay [12]. Also, the growth in assay [13] is 75.1%; in [14], 52.9%; in [15], 94.1%; in assay [16], 87.4%; in assay [17], 53.8%; in assay [18] it was 65.3%. Also, the figures for the growth in assay [19] and in assay [20] were 14% and 37%, respectively.

On to `O=C(Nc1ncc(Cc2cccc(C(F)(F)F)c2)s1)c1ccc(-n2cnnn2)cc1`, for which the growth is 38.7% in assay [1]; 62% in assay [2]; 83.4% in assay [3]; 59.7% in [4]; 64.4% in assay [5]; 54.1% in assay [6]. In addition, the growth was 37.8% in assay [7]; 19.8% in [8]; 46.6% in [9]; 52.7% in [10]; 89.4% in [11]; 40.2% in assay [12]. Besides, the growth in assay [13] is 79.9%; in assay [14], 48.3%; in assay [15], 50.4%; in assay [16], 32%; in [17], 30.1%; in [18] it was 54.7%. Also, the growth was 55.3% in assay [19] and 39.4% in assay [20].

Consider `COCCn1cc(-c2csc(-c3cn(C)c4ccc(F)cc34)n2)c2cccnc21`, for which the growth in [1] was 27.9%; in assay [2], 35.5%; in assay [3], 76.4%; in [4], 82.6%; in assay [5], 65.5%; in assay [6], 46.5%. Moreover, the growth was 72.7% in assay [7]; 79.9% in [8]; 25.8% in assay [9]; 79.8% in assay [10]; 72% in [11]; 59% in assay [12]. Further, the growth in assay [13] is 74.5%; in [14] it was 64.2%; in [15] it was 81.5%; in assay [16], 78%; in [17] it was 84%; in assay [18], 36.3%. Moreover, the growth in assay [19] is 56%; in assay [20] it was 56.7%.
